Source: PubChem
Pol iota inh: blocks human DNA polymerase iota activity; Q9UNA4; Pol iota fluorescent replication assay, 10 min; Potency, µM (series often up to 115 µM), without a hit: at the highest dose activity, negative = inhibition, hits mostly inhibitors; 390,000 tested, 1% active
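Fluorescent replication assay read twice, at 0 min and 10 min after adding 50 nM (final) substrate. Enzyme (10 nM) and compounds were first incubated 15 min at room temperature; enzyme-free buffer wells were negative controls.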
POLB inh: DNA polymerase beta (human) inhibition; Pol beta primer extension/strand displacement, fluorescence kinetic; Potency, µM (doses to about 114 µM), for inactives: at the highest dose activity change, negative = inhibition, usual class: inhibitors; AID 485314; 340,000 tested, 1.3% active; further: on the % scale 0 is the no-effect control and ±100 the full control effect
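Human Pol beta at 10 nM; strand-displacement substrate 50 nM final. Compound exposure 15 min at room temperature before start, reaction 10 min at room temperature.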
TDP1 inh: TDP1 (human) enzyme inhibition. Q9NUW8. recombinant TDP1, AlphaScreen DNA substrate cleavage. Potency, µM (series often up to 130 µM), for inactives: at the top dose activity change, negative = inhibition, most hits filed as inhibitors. 350,000 tested, 0.28% active. AID 485290; further: on the % scale 0 is the no-effect control and ±100 the full control effect; nearly all actives have a fitted effect of over 40% in size
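Tdp1 1 nM final; 15 min RT w/ cpd; substrate 15 nM, 5 min; beads 10 ug/ml, 10 min; AlphaScreen read. Neg ctrl: no enzyme.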
Pol eta inh: blocks human DNA polymerase eta activity | Q9Y253 | recombinant Pol eta, fluorescent DNA replication assay | Potency, µM (doses to about 114 µM), inactives show at the top dose activity change, negative = inhibition, usual class: inhibitors | 390,000 tested, 1.2% active; further: on the % scale 0 is the no-effect control and ±100 the full control effect
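Fluorescent replication assay: 50 nM final substrate added after a 15 min room-temperature compound preincubation with 10 nM enzyme. Signal taken at 0 min and again at 10 min.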
Pol kappa inh: blocks human DNA polymerase kappa activity; Q9UBT6; purified Pol kappa, fluorescent DNA synthesis assay, 10 min; Potency, µM (highest dose often 107 µM), without a hit: top-dose activity, negative = inhibition, usual class: inhibitors; 400,000 tested, 0.53% active; further: on the % scale 0 is the no-effect control and ±100 the full control effect
Target sequence (Q9UBT6 whole entry, looked up): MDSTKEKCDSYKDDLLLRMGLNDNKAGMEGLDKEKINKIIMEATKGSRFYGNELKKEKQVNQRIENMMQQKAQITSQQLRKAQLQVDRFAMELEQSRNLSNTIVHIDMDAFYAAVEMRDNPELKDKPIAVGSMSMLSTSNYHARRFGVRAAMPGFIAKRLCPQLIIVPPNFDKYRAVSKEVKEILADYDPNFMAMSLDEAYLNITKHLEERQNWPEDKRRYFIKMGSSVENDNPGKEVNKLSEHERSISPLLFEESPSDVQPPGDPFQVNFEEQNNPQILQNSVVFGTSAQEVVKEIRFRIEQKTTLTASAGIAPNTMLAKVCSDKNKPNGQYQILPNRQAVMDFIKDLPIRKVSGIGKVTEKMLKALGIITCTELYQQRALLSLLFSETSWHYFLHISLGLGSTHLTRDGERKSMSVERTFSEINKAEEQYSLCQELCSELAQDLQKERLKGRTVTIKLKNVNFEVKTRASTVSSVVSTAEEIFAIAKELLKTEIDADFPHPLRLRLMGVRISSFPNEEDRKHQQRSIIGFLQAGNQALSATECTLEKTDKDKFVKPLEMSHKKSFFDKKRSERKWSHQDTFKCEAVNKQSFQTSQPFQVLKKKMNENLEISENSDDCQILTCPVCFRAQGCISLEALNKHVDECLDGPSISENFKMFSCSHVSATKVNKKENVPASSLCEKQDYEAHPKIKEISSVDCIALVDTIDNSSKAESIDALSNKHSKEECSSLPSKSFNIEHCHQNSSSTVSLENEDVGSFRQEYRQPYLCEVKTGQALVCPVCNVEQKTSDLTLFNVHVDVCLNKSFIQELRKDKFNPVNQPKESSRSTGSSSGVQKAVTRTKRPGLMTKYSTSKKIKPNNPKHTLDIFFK
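Enzyme at 10 nM met test compounds for 15 min at room temperature. Substrate addition (50 nM final) began the reaction, which was monitored by fluorescence at 0 and 10 min.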
Numbers without * were called inactive; ? = inconclusive; nt = not tested or not shown; [ ] = remark or other dose. Shown are actives, neighbours in structure and some others; about 2.4% of the full set was active somewhere. The call rests on the fitted dose curve; in most records, active means well fitted curve in the direction sought with a large enough effect; inconclusive means small, poorly fitted or top-dose-only effect, or another doubt; inactive means no such curve, though single readings can be large; an effect the other way counts as inactive or inconclusive. Potency means the concentration at half of the fitted maximal effect.

SMILES	Pol iota inh	POLB inh	TDP1 inh	Pol eta inh	Pol kappa inh
CCC(C)NC(=O)Cn1c(=O)n(Cc2ccc(C(=O)NCc3ccc(C)cc3)cc2)c(=O)c2ccccc21 (centres undefined)	43%	20µM*	-2%[12.3 µM]	?	8%
Cc1ccc(/C=C2\SC(=S)N(/N=C/c3cc([N+](=O)[O-])ccc3O)C2=O)o1	4.5µM*	8.9µM*	?	10µM*	20µM*
O=[N+]([O-])c1ccc(O/N=[N+](\[O-])N2CCCCC2)c([N+](=O)[O-])c1	35%	nt	nt	nt	-22%
O=C(NCCSCc1ccco1)c1ccc(=O)[nH]c1	50µM*	-7%	-4%[0.0935 µM]	-20%	-38%
COc1ccccc1/C=C/C=N/NC(=O)c1ccc2nc[nH]c2c1	nt	35µM*	7%	nt	nt
CCCCCCCCCCCC[n+]1ccc2ccccc2c1	nt	nt	nt	nt	4%[19.4 µM]
CC(C)(C)[C@@H](O)C(Cc1ccc(Cl)cc1)n1cncn1 (some centres undefined)	nt	nt	13%	nt	13%[60.1 µM]
CC1(C)CC(=O)C(C(=O)/C=C/c2ccco2)C(=O)C1	10%	11µM*	6%	-8%	-5%
CCOC(=O)N1CCN(C(=O)CN2C(=O)/C(=C\c3cccc(OC)c3)SC2=S)CC1	9%	nt	5%	nt	-1%
Cc1ccccc1NC(=O)Cc1cccs1	-8%	0%	nt	-1%	-10%
COc1cc(/C=N/NC(N)=S)ccc1OCC(=O)Nc1ccc(C)c(C)c1	?	-1%	2%	?	5%
COc1cc(/C=C/c2cccc[n+]2C)ccc1OCC(=O)Nc1ccccc1	?	16µM*	nt	?	-25%
O=C(O)c1ccc(NC(=S)NC(=O)c2ccc3ccccc3c2)cc1	16%	41%	32µM*	19%	-14%
COc1ccc(S(=O)(=O)NCc2cccs2)cc1	-14%	25µM*	22µM*	-4%	-27%
O=C(NCCc1ccccc1)C(c1cccs1)N(C(=O)c1csnn1)C1CC1 (centres undefined)	89µM*	21%	3%	-1%	-7%
Cc1cc(NC(=O)c2ccc(S(=O)(=O)N3CCc4ccccc43)cc2)no1	?	50µM*	6%	-20%	-2%[60.1 µM]
CCOC(=O)C1=C(COc2ccccc2)NC(=O)NC1c1cccc([N+](=O)[O-])c1 (centres undefined)	40µM*	3%	nt	6%	-5%
Cc1cnc(CNc2ncncc2-c2ccccc2CN(C)C)cn1	nt	nt	28µM*	nt	-3%[60.1 µM]
Cc1ccccc1NC(=O)C1Cc2ccccc2CN1C(=O)c1ccco1 (centres undefined)	-8%	4%	2%	-12%	-10%
CCOc1ccc(S(=O)(=O)N2CCN(c3nc(-c4ccccc4)nc4ccccc34)CC2)cc1OCC	-6%	nt	0%	nt	9%
CCCCOc1cccc(C(=O)N(Cc2ccc(C)o2)c2ccccn2)c1	31%	0%	5%	-22%	-4%
CS(=O)(=O)c1ccc(S(=O)CC(=O)OCc2ccccc2)c([N+](=O)[O-])c1 (centres undefined)	20µM*	6%	5%	-4%	-5%
Cc1ccc(C)c(NC(=S)N(Cc2ccco2)C(C)c2cccs2)c1 (centres undefined)	8%	-6%	5%	-23%	-2%
COCC(C)NC(=O)C(C)N1c2cccc3cccc(c23)S1(=O)=O (centres undefined)	145%	1%	20µM*	-4%	-2%
CCOP(=O)(OCC)C(C#N)=C1SCN(c2ccccc2)CS1	?	nt	nt	40µM*	-15%
SMILES	Pol iota inh	POLB inh	TDP1 inh	Pol eta inh	Pol kappa inh
NC(=O)COc1ccc2cc(-c3ccc(F)cc3)c(=O)oc2c1	-3%	25µM*	-12%	-27%	-7%
CCCOc1ccc(/C=C2\SC(N)=NC2=O)cc1OC	?	56µM*	nt	-18%	3%
Cc1ccc(O)c(/C=N/NC(=O)Cc2ccc(Cl)cc2)c1	-6%	25µM*	nt	6%	-8%
COc1cc(-c2oc3cc(O)ccc3c(=O)c2O)ccc1O	nt	nt	-1%[56.1 µM]	nt	-10%[60.1 µM]
CCC(C)/C=C/C1=CC2=C(Cl)C(=O)C3(C)OC(=O)C(C(=O)C(C)C(C)O)C3C2=CO1 (centres undefined)	?	22µM*	?	?	79µM*
O=C(CSc1nccn1Cc1ccccc1)NCc1ccco1	?	28µM*	8%	-13%	0%[60.1 µM]
COc1cc(OC)cc(C(=O)Nc2cc3c(cc2N2CCCC2)n(C)c(=O)c(=O)n3C)c1	-10%	?	nt	-11%	18%
COc1cccc(N2CC(C(=O)Nc3nnc(SCCC4OCCO4)s3)CC2=O)c1 (centres undefined)	?	-10%	6%	45µM*	-19%
Oc1ccc(N=C/C=C/c2cccc(Br)c2)cc1-c1nc2ccccc2s1	10µM*	13µM*	0%	?	-38%
COc1ccc(C2C(C(=O)Nc3cccnc3)=C(C)Nc3nc(-c4ccc(OC)c(OC)c4)nn32)cc1 (centres undefined)	-16%	?	nt	-8%	5%
COc1cccc(N2CC(C(=O)Nc3nnc(SCc4cccnc4)s3)CC2=O)c1 (centres undefined)	?	25µM*	-3%	?	-8%
COc1ccc(C(=O)Nc2ccc(C(=O)N3CCCCC3)cc2)cc1OC	113%	3%	-3%	-21%	0%
CCC(C)NC(=O)/C(=C/c1ccco1)c1ccccc1 (centres undefined)	16%	-27%	-4%	-21%	-14%
O=C(O)c1c[nH]c2ccc(S(=O)(=O)N3CCN(c4ccc(F)cc4)CC3)cc2c1=O	?	20µM*	6%	89µM*	?
CO/N=C(\C(=O)N[C@@H]1C(=O)N2C(C(=O)O)=C(COC(C)=O)CS[C@H]12)c1csc(N)n1	nt	nt	-12%	nt	nt
Cc1oc2ccc(O)c(CN3CCN(Cc4ccccc4)CC3)c2c1C(=O)Nc1cccc(Cl)c1C	?	38%	-4%	-8%	14%
O=C1c2ccccc2C(=O)N1CCCC[C@]12Cc3ccccc3C(O1)c1c(c3ccccc3oc1=O)O2	nt	-13%[22.9 µM]	nt	nt	nt
COc1ccccc1CNC(=O)C(=O)NCCC1CCCCN1S(=O)(=O)c1cccs1 (centres undefined)	40%	nt	-1%	0%	89µM*
CC1CCCCC1NC(=O)CSc1ccsc1[N+](=O)[O-] (centres undefined)	6%	-12%	-3%	-17%	-3%
O=C(CN1C(=O)C(=O)N(Cc2ccco2)C1=O)NC1CCCCC1	?	-15%	nt	32µM*	?
CC(=O)c1cccc(NC(=O)CSc2ccc(-c3cccnc3)nn2)c1	35%	nt	nt	-13%	-4%
CCN1CCN(c2cc(C)c3cc(NC(=O)c4cc(OC)c(OC)c(OC)c4)ccc3n2)CC1	-24%	?	4%	?	-13%[60.1 µM]
CC(C)(C)C(=O)Cn1c(=O)n(CCCCCC(=O)NCc2ccc3c(c2)OCO3)c(=O)c2sccc21	-12%	13%	2%	-3%	-1%
CCN(CC)CCNc1ccc(CO)c2sc3ccccc3c(=O)c12	20µM*	16µM*	14%[56.1 µM]	-18%	?
CCCCN(CC)c1nc(C)nc2c1c(C)c(C)n2-c1c(C)cc(C)cc1C	nt	nt	16%	nt	6%[60.1 µM]
COc1ccc(N2CCN(C(c3ccccc3F)c3sc4nc(-c5ccco5)nn4c3O)CC2)cc1 (centres undefined)	0%	35%	10%	-12%	-8%[60.1 µM]
O=C1c2cccc3cccc(c23)N1Cc1cccc(F)c1	-9%	1%	79µM*	-15%	-14%
